Rab9 prom act: qHTS Assay for Rab9 Promoter Activators. 2.8% of 320,000 active. Huh7 Rab9 promoter-luciferase reporter, luminescence, 24 h. Potency, µM (titrated, usually from 9.22 µM), without a hit: top-dose activation, negative = inhibition, hits mostly activators; further: % of control where 0% means no effect; nearly all actives have a fitted effect of over 60% in size
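Quantitative HTS format; Huh7 Rab9-luciferase reporter cells (1500/well) receive compound 2 h post-plating, incubate 24 h at 37 °C, then get luciferase reagent for 10 min before luminescence reading.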
ELG1 DNA repair: qHTS screen for small molecules that inhibit ELG1-dependent DNA repair in human embryonic kidney (HEK293T) cells expressing luciferase-tagged ELG1; HEK293T ELG1-luciferase reporter, luminescence, 16 h; DNA damage induced by 5-fluorouridine; Potency, µM (highest dose often 46.1 µM), inactives show top-dose activity change, negative = inhibition, actives largely listed as inhibitors; 2.3% of 330,000 active; AID 504467, 2011; further: on the % scale 0 is the no-effect control and ±100 the full control effect; nearly all actives have a fitted effect of over 55% in size
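HEK293T cells expressing luciferase-tagged ELG1 (2,000/well) received 5-Fluorouridine plus compound or DMSO for 16 hr at 37 °C. Luciferase was read by ONE-Glo luminescence after 30 min at room temperature.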
NPC1 prom act: qHTS Assay for NPC1 Promoter Activators; Huh7 NPC1 promoter luciferase reporter, 24 h; Potency, µM (highest dose often 9.22 µM), without a hit: at the top dose activation, usual class: activators; 2.4% of 320,000 active; AID 485313, 2010; further: % of control where 0% means no effect; nearly all actives have a fitted effect of over 60% in size
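Huh7 cells stably carrying NPC1 promoter–luciferase, plated in Opti-MEM with 10% FBS for 2 h, were exposed to compound in DMSO for 24 h at 37 °C; luciferase reagent was added for 10 min and luminescence read.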
ELG1 genotox: qHTS screen for small molecules that induce genotoxicity in human embryonic kidney (HEK293T) cells expressing luciferase-tagged ELG1 | 1.3% of 330,000 active | Potency, µM (doses to about 46 µM), for inactives: top-dose activity change, positive = activation, usual class: activators | HEK293T ELG1-luciferase reporter, luminescence, 16 h; further: % of control where 0% means no effect; nearly all actives have a fitted effect of over 60% in size
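HEK293T cells expressing luciferase-tagged ELG1 were exposed to compound or DMSO vehicle for 16 hr at 37 °C and 5% CO2. Luciferase activity was then measured with ONE-Glo after 30 min at room temperature.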
SMN2 splice up: qHTS Assay for Enhancers of SMN2 Splice Variant Expression. HEK293 SMN2-luciferase splicing reporter, luminescence, 30-36 h. Potency, µM (doses to about 46.1 µM), for inactives: at the top dose activity change, positive = activation, actives largely listed as activators. 2.8% of 210,000 active; further: % of control where 0% means no effect; nearly all actives have a fitted effect of over 55% in size
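HEK293 cells carry an SMN2 […]–luciferase reporter in which exon 7 inclusion puts luciferase in frame. Cells were plated 10-12 h before compound addition, then incubated 30-36 h at 37C. ONE-Glo luminescence was read; sodium butyrate at 4.5 mM final served as control.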
FLuc modulator: qHTS profiling assay for firefly luciferase inhibitor/activator using purifed enzyme and Km concentrations of substrates (counterscreen for miR-21 project). purified FLuc, Km substrates, luminescence inhibition. Potency, µM (doses to about 57.5 µM), for inactives: top-dose activity change, negative = inhibition, actives largely listed as inhibitors. 6.9% of 360,000 active. AID 588342, 2011;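 further: plate controls were vehicle for no effect and reference inhibitor for full effect; nearly all actives have a fitted effect of over 55% in size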
Target sequence (P08659 whole entry, looked up): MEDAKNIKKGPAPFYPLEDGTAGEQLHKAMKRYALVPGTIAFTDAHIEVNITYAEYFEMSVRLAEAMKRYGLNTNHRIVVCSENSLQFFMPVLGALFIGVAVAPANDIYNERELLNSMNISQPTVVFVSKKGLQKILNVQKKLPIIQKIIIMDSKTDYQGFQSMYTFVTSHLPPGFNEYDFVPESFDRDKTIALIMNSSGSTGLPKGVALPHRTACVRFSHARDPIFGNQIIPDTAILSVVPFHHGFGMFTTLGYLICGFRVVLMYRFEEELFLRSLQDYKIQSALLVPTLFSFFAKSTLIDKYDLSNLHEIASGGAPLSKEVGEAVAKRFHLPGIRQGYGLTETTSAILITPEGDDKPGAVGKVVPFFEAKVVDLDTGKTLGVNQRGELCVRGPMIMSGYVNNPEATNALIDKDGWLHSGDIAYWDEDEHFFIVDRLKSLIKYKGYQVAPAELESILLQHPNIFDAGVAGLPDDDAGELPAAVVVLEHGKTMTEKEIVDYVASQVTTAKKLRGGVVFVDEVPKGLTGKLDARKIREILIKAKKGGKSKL
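Purified P. pyralis luciferase, 10 nM final, with Km-level 10 uM D-luciferin and 10 uM ATP in 50 mM Tris acetate pH 7.5, 10 mM Mg acetate, 0.01% Tween-20, 0.05% BSA; 6-point qHTS titration about 60 µM downward; luminescence read.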
An asterisk follows results filed as active; u = inconclusive; x = no result shown; [ ] = another dose, or the depositor's remark. This is a sample that favours compounds with a hit; in the whole collection about 9.4% have one here. The call rests on the fitted dose curve; in most records, active means well fitted curve in the direction sought with a large enough effect; inconclusive means small, poorly fitted or top-dose-only effect, or another doubt; inactive means no such curve, though single readings can be large; an effect the other way counts as inactive or inconclusive. Potency means the concentration at half of the fitted maximal effect.

SMILES | Rab9 prom act | ELG1 DNA repair | NPC1 prom act | ELG1 genotox | SMN2 splice up | FLuc modulator
CCOc1ccc(C2CC(c3c(O)n(C)c(=O)n(C)c3=O)=NN2)cc1 (configuration not stated) | u | u | u | 3% | x | 0.95µM*
CCN(CC)c1ccc(N=Cc2c(O)n(CCc3ccc(OC)c(OC)c3)c(=O)[nH]c2=O)cc1 | -7% | 2.6µM* | -10% | -13% | -101% | -18%
CCOC(=O)C1=Nc2ccccc2/C1=C\c1c(O)n(C)c(=O)n(C)c1=O | -5% | 21µM* | -6% | -8% | x | u
NC(N)=NCCN=C(N)N | x | x | x | x | -2%[9.22 µM] | x
O=C(C[C@H](c1ccccc1)c1c(O)c2ccccc2oc1=O)c1ccccc1 | x | x | x | x | -4%[9.22 µM] | x
CCC(=NCc1ccc(F)cc1)c1c(O)n(C)c(=O)n(C)c1=O | -14% | 7.9µM* | -8% | -11% | -27% | -2%
O=C(CSc1nnc(NC(=O)c2ccccc2F)s1)NCc1ccc(F)cc1 | u | u | u | u | x | 12µM*
CCOc1ccc(-c2cc(C)[n+](CCN3CCOCC3)c(-c3ccc(OCC)cc3)c2)cc1 | -4% | 16µM* | -3% | -13% | x | -1%
CCOC(=O)c1c(N)n(Cc2ccc(OC)cc2)c2nc3ccccc3nc12 | -4% | u | -3% | 0% | 8% | 5%
COc1ccc2o/c(=N\O)c(C(=O)Nc3ccc(C)cc3)cc2c1 | 0% | 2% | -1% | u | x | u
[Cl][Pd][Cl].[S-]C1=C2N=CN[C-]2[NH+]=C[N-]1.[S-]c1ncnc2[nH]cnc12 | x | x | x | x | -6%[9.22 µM] | x
CN(C(=O)Cc1ccc(Cl)c(Cl)c1)C(CN1CCCC1)c1cccc(N=C=S)c1 (configuration not stated) | x | x | x | x | -92% | x
C/C(=N\NC(=O)c1ccccc1Cl)c1c(O)n(C2CCCCC2)c(=O)[nH]c1=O | -1% | 6% | 1% | 0% | x | -2%
O=C1NC(=O)C2(Cc3ccccc3N3CCOCC32)C(=O)N1c1ccccc1 (configuration not stated) | 0% | -13% | -3% | 0% | -7% | 0%
CC(C)Br | x | x | x | x | -5% | x
CC1CCCC(=O)CCC/C=C/c2cc(O)cc(O)c2C(=O)O1 (configuration not stated) | x | x | x | x | -6% | x
CC(C)(C)c1ccc(CSc2cnn(C(C)(C)C)c(=O)c2Cl)cc1 | -36%[1.84 µM] | u | -43% | -10% | x | -7%
Cc1ccc(OCC(=O)N/N=C\c2ccc(O)c([N+](=O)[O-])c2)c([N+](=O)[O-])c1 | -3% | -24% | 1% | 1% | -11% | 27µM*
COc1ccc(/C=C/C(=O)Nc2ccc(C)cc2)cc1 | x | x | x | x | u | 6.7µM*
Cc1ccc(-n2sc3ccccc3c2=O)cc1 | u | u | u | u | u | 4.8µM*
CCN1C(=O)/C(=C\c2ccc([N+](=O)[O-])s2)C(=O)NC1=S | 2% | 11% | -19% | -13% | -24% | 8.5µM*
Cc1cc(/C=C2\C(=O)NC(=O)N(Cc3ccco3)C2=O)c(C)n1-c1ccc(O)cc1 | -10% | 0% | 5% | 11% | x | 15µM*
COc1ccc(-[n+]2c(-c3ccccc3)cc(-c3ccc(C)cc3)cc2-c2ccccc2)cc1 | -53% | 3.7µM* | -43% | -11% | x | 0%
CNC(=O)Oc1cccc(-c2cn3cc(Cl)ccc3n2)c1 | 3.5µM* | u | 3.2µM* | u | u | 2.7µM*
Cc1ccc2cccc(OC(=O)N3CCCC3)c2n1 | -3%[1.84 µM] | 19% | -4% | 2% | -3% | 3%

Bioassay records deposited in PubChem BioAssay by National Center for Advancing Translational Sciences (NCATS).
